Measurements as given in PubChem BioAssay (NCI).
This is part of a sample that, as a whole, favours compounds with a hit. Of some 83,000 tested, about 20% had one in any assay.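 Plates (96-well) were seeded with cells, treated with compound at one concentration, and incubated for 48 hours before percent growth was determined.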 Values without a mark were called inactive. Calls of active or inactive are those of the source.

system: TK-10 renal; test: NCI-60 one-dose screen, 48 h (100 = growth as untreated, 0 = no growth, -100 = all killed); conditions: 10 µM
Description: Growth inhibition of the TK-10 human tumor cell line is measured as a screen for anti-cancer activity. Cells are grown in 96 well plates and exposed to the test compound for 48 hours. Compounds are tested at a single concentration, which is 10^-5 M for most compounds. The reported endpoint is percent growth (GI% or GIPRCNT), where numbers from 0 - 100% represent growth inhibition, and numbers from -100% - 0 represent cell death. For example, a value of 40 represents 60% growth inhibition. A value of 0 means no net growth occurred over the course of the experiment. A value of -40 indicates 40% of cells at the beginning of the experiment died by the end of the experiment. A value of -100 means all cells are dead at the end of the experiment.
NCI-60 Human Tumor Cell Lines Screen was performed using the standard one-dose NCI protocol, which is described in more detail at https://dtp.cancer.gov/discovery_development/nci-60/default.htm.
Compounds with GIPRCNT values below 10 were considered active. Activity score was based on GIPRCNT using the following formula: […]
Score is 0 for GIPRCNT values of 100 or above, 50 for GIPRCNT values of 0, and 100 for GIPRCNT values of -100.

Going from `CC(=O)OC1Oc2ccccc2-c2oc(=O)c(-c3ccc(F)cc3)cc21` (stereo not given) to `COC(=O)c1cnc2c(c1)Oc1ccccc1-c1ccnn1-2`, the growth rises from 92.9% to 95.3%.

First: Brc1ccc(-c2cn3ccnc3c(-c3ccc(Br)cc3)n2)cc1
Second: COc1cc(-c2nc3ccccc3[nH]2)ccc1OCC(=O)N=Nc1c(O)[nH]c2ccccc12
The growth of the first is lower: 84.2% for the first, 136% for the second.

Going from `COc1ccc2nc(NC(=O)Nc3c(F)cccc3F)sc2c1` to `COc1ccc(C(=O)c2sc3nc(-c4cccs4)ccc3c2N)cc1OC`, the growth falls from 84.8% to 49.4%.

Compared with `O=C(c1ccccc1)C(Sc1ccccc1)c1ccccc1` (stereo not given), `Cc1cc(C#Cc2ccccc2)ccc1-n1c(/C=C/c2cc(O)ccc2O)nc2ccccc2c1=O` is lower in growth: 101% for the first, 29.7% for the second.

Going from `COc1ccc(C2=NNC(c3sc(Cl)nc3Cl)C2)cc1` (stereo not given) to `COc1ccc(-c2cn[nH]c2-c2cc(OC)c(OC)c(OC)c2)cc1`, the growth falls from 116% to 58%.

First: Cc1ccc(C)c(S(=O)(=O)NC2c3ccccc3Oc3ccccc32)c1
Second: Cc1ccc(/C(CS(=O)(=O)c2ccc(C)cc2)=N\O)cc1
The growth of the first is higher: 90.7% for the first, 82.7% for the second.

First: Nc1c(C(=O)NC2CCCCC2)sc2nc3c(cc12)C(=O)CCC3
Second: O=C(Nc1cccc([N+](=O)[O-])c1)NN1CCCCCC1
The growth of the first is higher: 140% for the first, 105% for the second.

Compared with `Cc1nc2sccn2c1-c1csc(Nc2cccc(Cl)c2C)n1`, `CCOC(=O)c1cc(-c2ccccc2)nc(N)n1` is higher in growth: 54.6% for the first, 127% for the second.

Going from `CCN(Cc1ccccc1)C1CCN(Cc2cc(Br)ccc2O)CC1` to `O=C(Nc1ccc(OS(=O)(=O)Cc2ccccc2)cc1)C12CC3CC(CC(C3)C1)C2`, the growth rises from 52.1% to 112%.

First: O=C(O)CCCN1C(=O)NC2(C1=O)c1ccccc1-c1ccccc12
Second: Nc1ccccc1NC(=O)CCCCCCC(=O)Nc1ccc2c(c1)/C(=C/c1ccc[nH]1)C(=O)N2
The growth of the first is higher: 90.1% for the first, 48.1% for the second.

First: CCCCCCCCCCSC(=N)N (tested in a mixture with another compound)
Second: CCCCCCCCCCCCCCCC(=O)N1CCN(C)CC1
The growth of the first is higher: 90.1% for the first, 73.8% for the second.

Compared with `CCN(CC)CC(O)Cc1ccc(OC)cc1` (stereo not given), `CC(C)C[C@H](NC(=O)CCn1ccc2ccccc2c1=O)B(O)O` is lower in growth: 96.5% for the first, 12.8% for the second.

First: COc1ccc(CSc2nc3cc(OC)c(OC)cc3c(=O)n2-c2ccc(OC)cc2OC)cc1
Second: COc1cc(-c2cc(-c3cc(OC)c(OC)c(OC)c3)nc3nc(N)[nH]c(=O)c23)ccc1Oc1ccnc2cc(Cl)ccc12
The growth of the first is higher: 108% for the first, 92.9% for the second.

First: CC(=O)CS(C)(=O)=O
Second: O=S(=O)(O)C1(O)CCCCC1
The growth of the first is lower: 103% for the first, 169% for the second.

Going from `CCOC(=S)Sc1ccc([N+](=O)[O-])cc1[N+](=O)[O-]` to `Cc1cccc2c(Nc3ccc(NS(C)(=O)=O)cc3)c3ccc([N+](=O)[O-])cc3nc12`, the growth falls from 94% to 20.7%.

Going from `C[N+]1=C(/C=C/c2ccc(I)cc2)C(C)(C)c2ccccc21` to `CN(C)CCCN1c2ccccc2Sc2ccc(C(F)(F)F)cc21`, the growth falls from 89.2% to 25%.

Compared with `CCN1CCOC1C(C)C` (stereo not given), `COc1ccc(/C=C2\SC(=S)N(CCCN3CCOCC3)C2=O)c(OC)c1` is lower in growth: 130% for the first, 104% for the second.

First: N#CCC1CCCC1
Second: O=[N+]([O-])C1CC2C=CC1C2 (stereo not given)
The growth of the first is lower: 104% for the first, 112% for the second.

`O=C(Nc1cccc(-c2nc3ccccc3[nH]2)c1)c1cccc(NC(=O)c2ccco2)c1` gave a growth of 91.6%.

`NC1CCC(Nc2nc(NCc3cc(Cl)ccc3O)c3ncn(C4CCCC4)c3n2)CC1` (stereo not given) was tested, and the growth was -3.98% (active).
For `CCCCCCCCCCCCCC[n+]1ccc(C)cc1`, the growth was -41.2% (active).
With `Cc1cccc2c1O/C(=C\c1ncc([N+](=O)[O-])n1C)C2=O` the growth was -34.3% (active).
